High-throughput results: PubChem BioAssay, several laboratories
CHT inh = inhibitors of human choline transporter CHT. CHT-expressing cells, membrane potential dye, choline response; hits give low values. AID 488975. hit rate 0.86% among 310,000. Q9GZV3. B-score at 10 µM;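 active means B-score over 3 SD under the library average, and starting fluorescence ratio not unusually high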;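 further: choline stimulus applied at its EC90 after an EC20 pre-addition; B-score computed on integrated fluorescence ratio after choline addition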
Target sequence (Q9GZV3 whole entry, looked up): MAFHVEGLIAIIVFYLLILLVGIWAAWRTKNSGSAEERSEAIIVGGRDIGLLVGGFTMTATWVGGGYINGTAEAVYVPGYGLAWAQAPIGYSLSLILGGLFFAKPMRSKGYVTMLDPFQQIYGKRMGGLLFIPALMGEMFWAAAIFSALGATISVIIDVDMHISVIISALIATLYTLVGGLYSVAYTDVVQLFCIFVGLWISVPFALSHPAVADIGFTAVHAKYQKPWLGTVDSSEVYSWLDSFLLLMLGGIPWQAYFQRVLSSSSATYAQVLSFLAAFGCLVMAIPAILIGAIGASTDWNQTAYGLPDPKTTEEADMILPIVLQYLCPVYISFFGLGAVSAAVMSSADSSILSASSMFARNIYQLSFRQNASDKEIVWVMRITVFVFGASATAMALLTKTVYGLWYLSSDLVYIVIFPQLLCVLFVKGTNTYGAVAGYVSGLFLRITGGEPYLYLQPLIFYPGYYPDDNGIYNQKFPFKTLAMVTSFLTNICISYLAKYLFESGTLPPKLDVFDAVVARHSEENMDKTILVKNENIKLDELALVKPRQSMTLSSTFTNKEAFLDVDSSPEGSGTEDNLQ
CHT PAM = allosteric activators of human choline transporter CHT; Q9GZV3; CHT-expressing cells, membrane potential dye, choline EC20; hits give high values; LV-AA mutant CHT in HEK293 cells; B-score at 10 µM; hit rate 0.49% among 310,000; AID 488977;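 active means initial fluorescence not abnormally high and integrated response B-score, plate-corrected, over 3 SD above library mean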
TAG inh = triacylglycerol accumulation inhibition | inhibition, % at 12.5 µM | AID 651582 | hit rate 0.66% among 230,000 | H9c2 cells, Nile Red lipid (TAG) fluorescence; cells loaded with 200 µM oleic acid;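 active means pattern-corrected inhibition of lipid staining of at least 50% with the nuclear-stain viability signal not falling by more than 50%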
MIN6 prolif = inducers of beta-cell replication in MIN6 cells; MIN6 cells proliferation, ATPlite luminescence, 48 h; cells starved in 0.2% serum; 100% = growth in 10% serum; proliferation, % at 10 µM; hit rate 0.29% among 330,000; AID 2380;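 active means compounds whose signal lies at least 3.5 SD above the mean of all wells on their plate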
CHT act confirm = human CHT activation, confirmatory screen; activation, % at 10 µM; CHT-expressing cells, membrane potential dye fluorescence (FDSS); % of choline EC20–EC90 response window; HEK293 expressing CHT LV-AA mutant; choline added at its EC20; hit rate 91% among 2,500; shares compounds with CHT PAM;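 active means primary screen active, with duplicate mean activation above negative control mean plus 3 SD, cut at about 11% in these data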
HEK293 MP dye = counter-screen for CHT activators: effect in parental HEK293 cells; shares compounds with CHT PAM; membrane potential dye fluorescence (FDSS); measured after EC20 choline addition; ratio readout change at 10 µM, hits read low; hit rate 62% among 2,500; AID 623908;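 active means duplicate-averaged ratio beyond 3 SD from buffer wells, up or down, though filed actives are nearly all decreases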
Numbers stand for hits; i = inactive; nt = no result shown. Hits are enriched below; roughly 1.7% of the tested compounds scored in any of these assays.

SMILES	CHT inh	CHT PAM	TAG inh	MIN6 prolif	CHT act confirm	HEK293 MP dye
Cc1cccc(Oc2nccc(C(F)(F)F)c2C(=O)Nc2ccc(F)cc2F)c1	i	i	i	i	nt	nt
NS(=O)(=O)c1ccc(NC(=O)c2ccc3nccnc3c2)cc1	i	7.53	i	i	38.7	-27.5
O=C(Cc1ccccc1)NCC(=O)Nc1ccccc1Br	i	i	nt	i	nt	nt
CCCSc1nc2cc(OC)c(OC)cc2c(=N)n1CCCN1CCOCC1	i	6.5	i	i	53	-40
O=C(CCCn1c(=O)[nH]c2ccccc2c1=O)NC1CCCCCC1	i	i	i	i	nt	nt
O=C(NCC(c1ccco1)N1CCc2ccccc2C1)c1ccc(Cl)cc1 (centres undefined)	i	i	i	i	10.8	i
Cn1c(C(=O)NCCN2CCOCC2)cc2c(=O)n(C)c3ccccc3c21	i	i	nt	i	nt	nt
COc1ccc(OC)c2c1C(=O)c1ccccc1C2=O	i	i	nt	i	nt	nt
Cc1ccn2c(Nc3ccccc3)c(-c3ccccn3)nc2c1	i	i	i	i	nt	nt
Cc1ccc(S(=O)(=O)Nc2nc3ccccc3nc2NCc2ccco2)cc1	i	i	nt	i	nt	nt
CN(Cc1cccnc1)C(=O)c1cc(COc2ccc3c(c2)CCCC3)on1	i	i	i	i	i	i
Fc1ccc(C(CCNCc2ccccn2)c2ccc(Cl)cc2)cc1 (centres undefined)	i	i	nt	i	16	i
Cc1cc(C(=O)N/N=C2\CC(=O)c3ccccc32)c(C)n1-c1ccccc1	i	i	i	i	nt	nt
O=C(NCc1ccc2c(c1)OCO2)c1ccc(CSCc2ccc(Cl)cc2)o1	i	i	nt	i	nt	nt
CCn1c2ccccc2c2nn(C)c(=N)nc21	i	7.2	i	i	65.8	-70.2
Cc1ccccc1Nc1c(-c2cccnc2)nc2ccccn12	i	7.5	i	i	50	-51
CNC(=S)N/N=C(\C)c1ccc(Cl)c(Cl)c1	i	i	i	i	nt	nt
COc1ccc(CCNC(=O)[C@H](C)N2C(=O)N3CCc4c([nH]c5ccccc45)[C@@]3(C)C2=O)cc1OC	i	i	nt	i	nt	nt
CCc1ccc(CNC(=O)c2ccc3nc(C4CCCCC4)oc3c2)nc1	i	i	i	i	nt	nt
COc1ccc(C2(OC)Oc3cc(OC)ccc3C(=O)C2(O)OC)cc1 (centres undefined)	nt	nt	i	nt	nt	nt
Cc1cc(=O)oc2cc(OCCCC[n+]3ccccc3)ccc12	i	i	i	i	62	-38
COC(=O)c1ccc(N2CCN(C)CC2)c(NC(=O)COc2ccc(OC)cc2)c1	i	9.2	i	i	69	-65
Cc1ccc(-c2csc(=Nc3cccnc3)n2CCCn2ccnc2)cc1C	i	i	i	i	nt	nt
CC(C(=O)NC(C)(C)C)N(C(=O)CS(=O)CC(=O)Nc1ccc(F)cc1)C1CCCC1 (centres undefined)	i	i	nt	i	nt	nt
Cc1ccc2nc(Cl)c(/C=N/n3c(C)nnc3C)cc2c1	i	8	i	i	43	-54
SMILES	CHT inh	CHT PAM	TAG inh	MIN6 prolif	CHT act confirm	HEK293 MP dye
COc1ccccc1NS(=O)(=O)c1ccc(C)c(NC(=O)c2c(C)noc2C)c1	nt	nt	i	i	nt	nt
COc1ccc(C2c3cc(OC)c(OC)cc3CCN2C(=O)c2cccc([N+](=O)[O-])c2)cc1OC (centres undefined)	i	i	nt	i	29	i
O=[N+]([O-])c1cnc2nc(-c3ccncc3)nn2c1O	i	i	i	i	44	-45
Cc1c(C(=O)N2CCc3ccccc3C2)oc2ccccc12	i	i	i	i	nt	nt
Cc1[nH]ccc2c1[nH]c1cc(=O)ccc12	i	i	nt	i	50	-49
CC(C)CNC(=O)c1cccc(NC(=O)Cc2ccc(Cl)cc2)c1	i	i	nt	i	nt	nt
CC1CCC(NC(=O)CCCn2sc3ccccc3c2=O)CC1 (centres undefined)	i	8.7	nt	i	27	i
CCCCC(=O)Nc1ccccc1N1CCN(c2ccccc2)CC1	i	i	i	i	22	i
